For 97 compounds, inhibition results are on record in PubChem BioAssay AID778 (Sanford-Burnham Center for Chemical Genomics, 2007).

Each structure is given as a SMILES string. Screen size: about 96,000 compounds; about 20,000 (21%) were called active. The list is a sample of the results. Values without a mark were called inactive.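 Rule for the calls: active = CYP2C19 inhibition above a set limit at 5 µM in the primary screen (cut at about 50% in these data); inactive = the rest.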

This experiment deals with Cytochrome P450 2C19 (Homo sapiens) (UniProt P33261). The experiment in a line: blockers of cytochrome P450 2C19 activity – biochemical, luminescence, ADME assay, primary screen (AID 778).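 Note: plate controls were negative control wells for no effect and 2.5 mM tranylcypromine positive control for full effect.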 The note with it: CYP2C19 Supersomes, luciferin-H EGE luminescence, 30 min; at 5 µM; stronger effect = higher value.
Chain of Cytochrome P450 2C19 (Homo sapiens) (P33261 whole entry, looked up): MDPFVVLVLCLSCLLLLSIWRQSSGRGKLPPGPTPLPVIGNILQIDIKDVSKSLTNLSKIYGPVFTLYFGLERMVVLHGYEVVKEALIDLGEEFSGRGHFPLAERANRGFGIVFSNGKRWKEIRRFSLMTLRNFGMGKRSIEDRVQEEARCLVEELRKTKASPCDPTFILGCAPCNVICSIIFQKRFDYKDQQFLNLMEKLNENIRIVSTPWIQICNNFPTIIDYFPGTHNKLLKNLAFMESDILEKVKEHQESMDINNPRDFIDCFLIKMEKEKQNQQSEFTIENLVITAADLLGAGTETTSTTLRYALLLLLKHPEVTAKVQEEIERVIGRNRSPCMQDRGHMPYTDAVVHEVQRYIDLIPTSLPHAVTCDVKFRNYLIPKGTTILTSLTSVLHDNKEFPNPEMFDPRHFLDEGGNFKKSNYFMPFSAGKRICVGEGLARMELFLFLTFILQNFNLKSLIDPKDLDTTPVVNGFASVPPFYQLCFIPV
The inhibition is the relative decrease from the control value, in per cent. In the case of `COc1ccc(C(c2nnnn2C2CCCCC2)N2CCN(c3ccccc3F)CC2)cc1` (configuration not stated), the inhibition is 80.6% (active).
As for `C=CCn1c(N)c(C(=O)OCC(C)C)c2nc3ccccc3nc21`, the figure is 18.5%; as for `O=C1CCC(Cc2ccccc2)N1` (configuration not stated), 8.7%.
Take `N#Cc1ccc(-c2ccc(F)cc2)nc1Sc1ccccc1`: the inhibition was 3.5%.
For the compound `COc1ccccc1N(C(=O)Cn1nnc2ccccc21)C(C(=O)NCc1ccco1)c1ccc(C)o1` (configuration not stated), the inhibition is 68% (active).
On to `COc1ccc(NC(=O)CSc2nnc(-c3cccs3)n2Cc2ccco2)cc1OC`, for which the inhibition was 35.6%.
As to `COc1ccc(N2C(=O)c3cccc4cccc(c34)C2=O)nn1`, the inhibition is -8.5%.
As for `O=C(Nc1ccccc1N1CCN(C(=O)c2ccccc2)CC1)c1ccc2c(c1)OCO2`, the figure is 67% (active); as for `COc1ccccc1C(=O)N1CCNC(=O)C1CC(=O)Nc1ccc(Cl)cc1` (configuration not stated), 12.1%.
As to `COc1ccccc1-c1cc(C(=O)N2CCCCC2)no1`, the inhibition was 52.8% (active).
Take `COc1ccc2c(c1OC)C(=O)OC2c1c(O)nc(SC)n(-c2ccccc2)c1=O` (configuration not stated): the inhibition is -15.5%.
As for `C=CCNc1nnc(C)c2ccccc12`, the figure is -10.2%; as for `O=C(Oc1cccnc1)c1cc2ccccc2oc1=O`, -9.9%; as for `CCOC(=O)N1CCN(C(=O)COc2ccc(Br)cc2)CC1`, 59.1% (active).
Consider `CC1=Nn2c(nnc2-c2ccccc2)SC1`, for which the inhibition is -2%.
Turning to `CCCCCCC(=O)Nc1nc(C)c(-c2csc(Nc3cc(Cl)ccc3OC)n2)s1`, the inhibition was -7.7%.
As to `Cc1ccc(OC(=O)c2ccccc2C(=O)OCC(F)(F)C(F)F)cc1`, the inhibition was 88.6% (active).
`CC(C)(C)NS(=O)(=O)CC12CCC(CC1=O)C2(C)C` (configuration not stated): the inhibition was 17.8%.
For `CCOc1cc(-c2nc3cc(C)ccn3c2NCC2CCCO2)ccc1O` (configuration not stated), the inhibition was 2.7%.
As for `Cn1c(=O)cc(SCC(=O)N2CCN(C(=O)c3ccco3)CC2)c2ccccc21`, the figure is -17%; as for `N#CC1=C(N)OC2=C(C(=O)CCC2)C1C1CC=CCC1` (configuration not stated), 61.1% (active); as for `COc1ccc(CN2CN(C(C)C)CSC2=S)cc1`, 8.5%.
For `CCn1c(SCC(=O)Nc2cc(C)ccc2C)nnc1-c1cnccn1`, the inhibition was 71.7% (active).
With `COCCCNC(NC(=O)c1ccc(C)cc1)C(Cl)(Cl)Cl` (configuration not stated), the inhibition is 24.3%.
As to `Cc1ccc(-n2c(=O)c(C#N)cc3c(=O)n4ccccc4nc32)cc1C`, the inhibition is 6.5%.
In the case of `COC(=O)c1ccc(C2C3=C(Nc4nnnn42)c2ccccc2OC3)cc1` (configuration not stated), the inhibition was 98.9% (active).
As for `COc1ncnc2sc3c(c12)CCCC3`, the figure is 36.6%.
In the case of `COC(=O)C1C(=O)NCC1c1ccc(C)cc1` (configuration not stated), the inhibition is 10.9%.
For the compound `CN(c1nc2ccccc2n2c(-c3ccco3)nnc12)S(=O)(=O)c1ccccc1`, the inhibition was 1.3%.
For the compound `CCC12CN3CC(CC)(CN(C1)C31C(=O)N(C)c3ccc(C)cc31)C2=O` (configuration not stated), the inhibition was 15.6%.
As for `COc1ccc(N2CCN(CCNC(=O)c3nnc(Cc4c(F)cccc4Cl)o3)CC2)cc1`, the figure is 77.3% (active); as for `CC(=NCc1ccc2c(c1)OCO2)C1=C(O)c2ccccc2C1=O`, 4.5%.
As for `COc1ccc(CC(=O)Nc2sc(Cc3ccccc3)c(C)c2C(N)=O)cc1`, the figure is 1%.
As for `CCOc1cc(/C=N/O)cc(Br)c1OC`, the figure is 45.6%.
Consider `C=CCNC(=O)c1ccc(C)c(Br)c1`, for which the inhibition was 19.1%.
Turning to `Cc1ccc(S(=O)(=O)NC(=O)N2CCCC(C)(C)C2)cc1`, the inhibition was -4.4%.
On to `CCOC(=O)CNC(=O)CN1C(=O)CCSc2ccccc21`, for which the inhibition was 44.3%.
For the compound `Cc1nc2nc[nH]n2c(=O)c1NC(=O)c1cccc(OCC(C)C)c1`, the inhibition was -12.5%.
As to `CCCOc1ccc(N2CC(C(=O)Nc3ccccn3)CC2=O)cc1` (configuration not stated), the inhibition was -18.5%.
Consider `Cc1cc(C)c([N+](=O)[O-])cc1-c1ccc(/C=N/NC(=O)c2nonc2N)o1`, for which the inhibition was 3.8%.
As for `Cc1nn2c(c1-c1ccccc1)N=C(c1ccco1)CC2c1ccccc1` (configuration not stated), the figure is 66.2% (active); as for `Cc1cc(=O)n2nc(N3CCCC3C(=O)NCCCN3CC(C)CC(C)C3)sc2n1` (configuration not stated), 2.4%; as for `Cn1c(=O)c2c(SCC(=O)N3CCOCC3)nc(C3CC3)nc2n(C)c1=O`, 8.8%.
In the case of `CCOc1ccc(C(CC(=O)O)NC(=O)COc2ccccc2)cc1` (configuration not stated), the inhibition was -2.9%.
As for `COC(=O)c1ccc(S(=O)(=O)N2CCC(c3nc4ccccc4o3)CC2)cc1`, the figure is 8.7%.
For the compound `Cc1ccc2c(c1)N(CC(=O)N1CCCc3ccccc31)C(=O)C(C)O2` (configuration not stated), the inhibition was 34.4%.
As to `Cc1ccc(-c2nnc(-c3ccc(NC(=O)c4cccs4)cc3)o2)cc1`, the inhibition is 22.1%.
As for `O=C(Nc1ccc(Cl)cc1)OCc1cc(-c2ccccc2)on1`, the inhibition was 76.4% (active).
As for `N#CCCN1CCN(S(=O)(=O)c2ccc(S(=O)(=O)NC3CC3)cc2)CC1`, the figure is -21.3%; as for `Cc1cc(C)c2c3c(sc2n1)C(c1ccccc1)C(C#N)=C(N)O3` (configuration not stated), -7.9%.
Turning to `c1ccc2c(c1)OCC(c1nn3cnnc3s1)O2` (configuration not stated), the inhibition was 74.8% (active).
As to `CCN(CC)C(=O)CCC(=O)Nc1ccc(C(=O)OC)cc1`, the inhibition was 33.7%.
Consider `Cc1ccoc1C(=O)Nc1cccc(Oc2ccccc2)c1`, for which the inhibition was 5.3%.
As for `O=C1c2ccccc2C(=O)N1c1ccccc1S(=O)C(F)(F)F` (configuration not stated), the figure is 6.6%; as for `Cc1cccc(C(=O)Nc2ccc(C(=O)/C=C/c3cccs3)cc2)c1`, -1.9%; as for `CCCCCCc1cc2cc(-c3nnc(-c4ccccc4)o3)c(=O)oc2cc1O`, 27.4%.
Regarding `O=C(O)c1cc(S(=O)(=O)N2CCCCCC2)c(Cl)cc1Cl`, the inhibition is 0%.
As for `COc1ccc(C(=O)N2CCC(C(=O)Nc3cccc(C)c3)CC2)cc1OC`, the figure is -3.6%; as for `COc1ccc(-n2nc3c(c2NC(=O)Cc2cccc(C)c2)CS(=O)C3)cc1` (configuration not stated), 76.9% (active); as for `O=C(Nc1ccc(S(=O)(=O)N2CCCCC2)cc1)c1cnccn1`, 9.9%.
For the compound `COc1ccc(-c2oc(/N=C/N3CCCC3)c(C#N)c2-c2ccc(OC)cc2)cc1`, the inhibition is 59.3% (active).
For `COc1cccc(-n2cc(C(=O)O)c3ccccc3c2=O)c1`, the inhibition is 1.5%.
`Cc1ccc(S(=O)(=O)N2CCCC2CO)cc1` (configuration not stated): the inhibition is 18.4%.
Regarding `COc1cc(OC)c(C(=O)Nc2ccc(N(C)C)cc2)cc1OC`, the inhibition is -11%.
Regarding `O=C(CCN1C(=O)c2ccccc2C1=O)Nc1cccc(F)c1`, the inhibition is 78% (active).
As for `Cc1ccc(S(=O)(=O)N(c2cccc(C)c2)C2CCS(=O)(=O)C2)cc1` (configuration not stated), the figure is -10.2%.
As for `CC(CO)N1CCS(=O)(=O)CC1` (configuration not stated), the figure is -1.3%; as for `COc1cccc2cc(C(=O)N(C)C)c(=O)oc12`, -22.6%; as for `COC(=O)CNS(=O)(=O)c1ccc(OC)cc1`, 10.3%.
`CCN1CCCC1CNC(=O)Cn1cnc2ccc(S(=O)(=O)N3CCC(C)CC3)cc2c1=O` (configuration not stated): the inhibition is -0.8%.
As for `CC(C)CC(=O)N/C(N)=N/c1nc2ccccc2s1`, the inhibition is 36.7%.
`COc1ccc(-c2nnn(Cc3nc(N)nc(N4CCCCC4)n3)n2)cc1`: the inhibition was 65.2% (active).
Take `CCN(CC)S(=O)(=O)c1ccc2[nH]cc(C(=O)NCCc3ccccc3)c(=O)c2c1`: the inhibition was 4.6%.
On to `COc1ccc(OC)c(S(=O)(=O)Nc2ccccc2F)c1`, for which the inhibition was 85.9% (active).
As to `O=C(CS(=O)(=O)c1cn(Cc2ccc(Cl)cc2)c2ccccc12)N1CCOCC1`, the inhibition is 35.4%.
With `O=C(O)COc1ccc(-c2nccc(-c3cccs3)n2)cc1`, the inhibition is -9.2%.
Take `COc1ccccc1C1/C(=C(/O)c2ccc(OC(C)C)cc2)C(=O)C(=O)N1c1cc(C)on1` (configuration not stated): the inhibition is -7.6%.
As for `CCOC(=O)c1cc2occc2n1CC(=O)NC1CCC(C)CC1` (configuration not stated), the figure is 56.3% (active); as for `COc1ccc(-n2ncc3c(N4CCCc5ccccc54)ncnc32)cc1`, 12.3%; as for `CCOc1ccc(NC(=O)Nc2cc(C)on2)cc1`, 22.7%.
`CCOc1ccc2nc(NCCNS(=O)(=O)c3ccccc3)c(C#N)cc2c1`: the inhibition is 24.6%.
As for `COCCNc1nc(-n2nc(C)cc2C)nc2sc3c(c12)CCCC3`, the figure is -16.1%.
Take `CC(Sc1nncn1C)C(=O)Nc1ccccc1-c1ccccc1` (configuration not stated): the inhibition is 9.5%.
As for `O=C1N=C(N2CCOCC2)S/C1=C\C=C/c1ccccc1`, the inhibition was 10.8%.
As to `Cc1nnc(NC(=O)CCCOc2ccccc2)s1`, the inhibition was 24.7%.
As for `O=C(CN(c1ccc2c(c1)OCCO2)S(=O)(=O)c1ccccc1)Nc1ccc2c(c1)OCO2`, the figure is 26.7%; as for `Cc1cc(N=CC2=C(O)CCCC2=O)no1`, 2.1%; as for `CC1(C)C2CCC1(C)C(OC(=O)CCn1ccnc1)C2` (configuration not stated), 99.5% (active).
`Cc1cc(C)nc(NC(=O)Nc2ccccc2C(F)(F)F)n1`: the inhibition was 21%.
Regarding `CCC1C(C#N)=C(SC)NC2=C1C(=O)CC(C)(C)C2` (configuration not stated), the inhibition was 12.7%.
In the case of `CCOc1cccc(NC(=O)CC#N)c1`, the inhibition is -5.8%.
For the compound `c1ccc(-c2[nH]ncc2-c2nc3ccccc3[nH]2)cc1`, the inhibition was 31.2%.
`COc1ccc2oc(=O)c(C(=O)N3CCCc4ccccc43)cc2c1`: the inhibition was 10.2%.
As for `Nc1nc(Br)c2ccccc2c1-c1ccc(F)cc1`, the inhibition is 18.7%.
For the compound `COc1ccc(C(=O)OCC(=O)NCC2CCCCC2)cc1S(=O)(=O)N1CCCc2ccccc21`, the inhibition is -0.1%.
As for `O=C(Nc1cccc(OCC(=O)N2CCOCC2)c1)C1CCCCC1`, the inhibition is -9.5%.
As for `COc1ccc(C(=O)Oc2cc(/C=N/NS(=O)(=O)c3ccc(C)cc3)ccc2OC)cc1`, the figure is 4.8%.
